The whole screen tested about 5,600 compounds, of which about 780 (14%) were called active. Not shown: some 3% with an inconclusive outcome.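 How the source made its calls: active means mean signal decrease across replicates above about 35% based on untreated-well scatter, with enough replicates individually passing (limit read from the data); inconclusive means no rule stated though some were filed; inactive means the rest.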 Only a sample is shown.
Assay: cytotoxicity in mouse NIH/3T3 fibroblasts, confirmation, cytotoxicity control for T. cruzi proliferation inhibitor project, cell-based, cherry-pick, single point (AID 651742);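 further: 0% = median of neutral control wells and 100% = median of positive control wells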
Conditions: NIH/3T3 viability, CellTiter-Glo ATP luminescence, 90 h; at 8.35 µM; active compounds read high

Row | Compound | cytotoxicity (signal decrease)
1 | C[C@H]1CN([C@@H](C)CO)C(=O)Cc2cc(NC(=O)Cc3cn(C)c4ccccc34)ccc2O[C@@H]1CN(C)Cc1ccc(C(F)(F)F)cc1 | 7.48% (inactive)
2 | COCCNC[C@@H]1[C@H](c2ccccc2)[C@H](CO)N1c1nc(C)c(C)s1 | -17.4% (inactive)
3 | CCC(=O)N1CCCCN2[C@H](C1)[C@@H](c1ccc(-c3ccc(F)cc3)cc1)[C@@H]2CO | 15.5% (inactive)
4 | C[C@@H]1CN([C@@H](C)CO)S(=O)(=O)c2ccc(C#CCC3CCCC3)cc2O[C@H]1CN(C)C(=O)CC1CC1 | 15% (inactive)
5 | CCCC#Cc1ccc2c(c1)O[C@@H](CN(C)C(=O)c1ccccc1F)[C@H](C)CN([C@H](C)CO)S2(=O)=O | 19.4% (inactive)
6 | COc1ccc(S(=O)(=O)N2CCCCN3[C@H](C2)[C@H](c2ccc(C#CCC(C)C)cc2)[C@@H]3CO)cc1 | 20.8% (inactive)
7 | C[C@H]1CCCCO[C@@H](CN(C)C(=O)NC2CCCCC2)[C@@H](C)CN([C@@H](C)CO)C(=O)c2cc(NS(=O)(=O)c3ccc(Cl)cc3)ccc2O1 | -16.4% (inactive)
8 | O=C(c1ccc(F)cc1)N1CCCCN2[C@H](C1)[C@@H](c1ccc(C#CC3(O)CCCC3)cc1)[C@@H]2CO | 2.43% (inactive)
9 | COc1ccc(CN(C)C[C@H]2Oc3ccc(NS(=O)(=O)c4ccc(Cl)cc4)cc3CC(=O)N([C@@H](C)CO)C[C@H]2C)cc1 | 12.2% (inactive)
10 | O=C(c1cccc(F)c1)N1CCCCN2[C@H](CO)[C@H](c3ccc(-c4ccncc4)cc3)[C@H]2C1 | -11.1% (inactive)
11 | Cc1cc(C(=O)Nc2cccc3c2O[C@@H](CN(C)Cc2ccc(C(=O)Nc4ccccc4N)cc2)[C@H](C)CN([C@@H](C)CO)C3=O)n(C)n1 | 6% (inactive)
12 | C[C@H]1CCCCO[C@@H](CN(C)S(=O)(=O)c2cccs2)[C@@H](C)CN([C@@H](C)CO)C(=O)c2cc(NS(=O)(=O)c3ccc(Cl)cc3)ccc2O1 | 5.91% (inactive)
13 | C[C@@H]1CCCCO[C@H](CN(C)Cc2ccc(C(F)(F)F)cc2)[C@H](C)CN([C@H](C)CO)C(=O)c2cc(NC(=O)Nc3ccc(F)cc3)ccc2O1 | -14.3% (inactive)
14 | O=S(=O)(c1ccc(F)cc1)N1CCCCN2[C@H](C1)[C@H](c1ccc(C3=CCCCC3)cc1)[C@@H]2CO | 12.6% (inactive)
15 | Cc1ccc(S(=O)(=O)N2C[C@@H](O)COC[C@@H]3O[C@H](CC(=O)NCc4ccc(Cl)c(Cl)c4)CC[C@H]32)cc1 | 3.54% (inactive)
16 | Cc1ccc(S(=O)(=O)N(C)C[C@@H]2Oc3ncc(-c4cc5ccccc5o4)cc3C(=O)N([C@H](C)CO)C[C@@H]2C)cc1 | 38.6% (active)
17 | C[C@H](CO)N1C[C@H](C)[C@H](CN(C)Cc2ccncc2)Oc2cc(-c3ccncc3)ccc2S1(=O)=O | 19.9% (inactive)
18 | C[C@H](CO)N1C[C@H](C)[C@H](CN(C)C(=O)C2CCCCC2)Oc2ncc(C#Cc3cccc(F)c3)cc2C1=O | 25.3% (inactive)
19 | CN1C(=O)c2cc(NC(=O)c3cnccn3)ccc2OC[C@@H]2O[C@H](CC(=O)N[C@@H]3CCN(Cc4ccccc4)C3)CC[C@@H]21 | -18.7% (inactive)
20 | C[C@@H]1CN([C@H](C)CO)C(=O)c2cc(NS(=O)(=O)c3cccs3)ccc2O[C@@H](C)CCCCO[C@@H]1CN(C)S(=O)(=O)c1ccc(Cl)cc1 | -7.98% (inactive)

Row | Compound | cytotoxicity (signal decrease)
21 | C[C@H]1CN([C@@H](C)CO)S(=O)(=O)c2ccc(C3=CCCC3)cc2O[C@@H]1CN(C)Cc1ccccc1 | 42.4% (active)
22 | CS(=O)(=O)N1[C@@H](C#N)[C@H](c2ccc(C#CC3CCCCC3)cc2)[C@@H]1CO | 4.86% (inactive)
23 | O=C(Nc1cc(Cl)cc(Cl)c1)N[C@H]1CC[C@@H](CCNS(=O)(=O)c2cccc(F)c2)O[C@H]1CO | 2.47% (inactive)
24 | C[C@@H]1CN([C@@H](C)CO)C(=O)c2cc(C#Cc3ccccc3)cnc2O[C@H]1CN(C)C(=O)c1ccccn1 | 15.5% (inactive)
25 | C[C@H](CO)N1C[C@H](C)[C@@H](CN(C)S(=O)(=O)c2ccccc2F)Oc2ncc(C#Cc3ccccc3F)cc2C1=O | 48% (active)
26 | C[C@@H]1CN([C@H](C)CO)S(=O)(=O)c2ccc(C#CCC3CCCC3)cc2O[C@H]1CN(C)C(=O)CC1CC1 | -5.41% (inactive)
27 | C[C@@H]1CN([C@H](C)CO)C(=O)Cc2cc(NC(=O)c3ccncc3)ccc2O[C@H]1CN(C)Cc1ccc(-c2ccccc2)cc1 | 32.8% (inactive)
28 | C[C@@H]1CN([C@H](C)CO)C(=O)c2cc(C#Cc3ccccn3)cnc2O[C@H]1CN(C)Cc1ccccc1 | -3.21% (inactive)
29 | O=C(c1cnccn1)N1CC[C@@H]2[C@H](CO)Nc3ccc(-c4cccc(F)c4)cc3[C@@H]21 | 32.9% (inactive)
30 | O=C(C1CCC1)N1CCCCN2[C@H](CO)[C@H](c3ccc(-c4cccc(F)c4)cc3)[C@@H]2C1 | 30.8% (inactive)
31 | C[C@H](CO)N1C[C@H](C)[C@@H](CN(C)S(=O)(=O)c2cccc(F)c2)OCc2ccccc2-c2c(n(C)c3ccccc23)C1=O | -5.9% (inactive)
32 | C[C@@H]1CN([C@@H](C)CO)C(=O)c2cc(NC(=O)C3CCCCC3)ccc2O[C@@H](C)CCCCO[C@H]1CN(C)Cc1ccncc1 | 2.54% (inactive)
33 | Cc1noc(C)c1S(=O)(=O)Nc1ccc2c(c1)C(=O)N([C@@H](C)CO)C[C@H](C)[C@@H](CN(C)C(=O)Nc1cccc3ccccc13)OCCCC[C@H](C)O2 | 7.99% (inactive)
34 | O=C(C1CCC1)N1CCCCN2[C@H](CO)[C@H](c3ccc(-c4ccncc4)cc3)[C@@H]2C1 | -4.89% (inactive)
35 | O=C(Nc1cccc(F)c1)N1CCCCN2[C@H](CO)[C@H](c3ccc(C#CC4CC4)cc3)[C@@H]2C1 | 35.2% (active)
36 | COCC(=O)N1CC[C@@H]2[C@@H](CO)Nc3ccc(-c4cccc(C#N)c4)cc3[C@@H]21 | 2.33% (inactive)
37 | Cc1ccc(S(=O)(=O)Nc2ccc3c(c2)C(=O)N([C@@H](C)CO)C[C@@H](C)[C@H](CN(C)C(=O)Nc2cccc4ccccc24)OCCCC[C@H](C)O3)cc1 | -10.9% (inactive)
38 | C[C@@H]1CN([C@@H](C)CO)S(=O)(=O)c2ccc(C#Cc3ccc(F)cc3)cc2O[C@H]1CN(C)C(=O)c1ccccn1 | 30% (inactive)
39 | C[C@H]1CN([C@@H](C)CO)C(=O)c2ccccc2-c2ccccc2CO[C@@H]1CN(C)S(=O)(=O)c1ccc(C(F)(F)F)cc1 | 38.8% (active)
40 | N#C[C@@H]1[C@@H](c2ccc(/C=C/c3ccccc3)cc2)[C@@H](CO)N1C(=O)C1CC1 | 23.9% (inactive)

Row | Compound | cytotoxicity (signal decrease)
41 | Cc1ccc(S(=O)(=O)N(C)C[C@@H]2OCCCC[C@@H](C)Oc3ccc(NS(=O)(=O)c4ccc(F)cc4)cc3C(=O)N([C@H](C)CO)C[C@H]2C)cc1 | -0.859% (inactive)
42 | O=S(=O)(c1ccccc1)N1CC[C@@H]2[C@@H](CO)Nc3ccc(C#Cc4cccc(F)c4)cc3[C@@H]21 | 33% (inactive)
43 | CN(C)C(=O)c1ccc(-c2ccc([C@@H]3[C@H](CO)N4CCCCN(S(C)(=O)=O)C[C@@H]34)cc2)cc1 | 5.37% (inactive)
44 | C[C@@H]1CN([C@@H](C)CO)S(=O)(=O)c2ccc(C#Cc3ccc(F)cc3)cc2O[C@H]1CN(C)C(=O)NC1CCCC1 | 8.27% (inactive)
45 | Cc1ccc(S(=O)(=O)N(C)C[C@@H]2Oc3c(NC(=O)c4nc5ccccc5s4)cccc3C(=O)N([C@H](C)CO)C[C@@H]2C)cc1 | 23.6% (inactive)
46 | COc1ccccc1C#Cc1ccc([C@@H]2[C@H](CO)N3CCCCN(C(=O)C4CC4)C[C@@H]23)cc1 | 17.7% (inactive)
47 | O=C(Cc1ccccc1)N1CC[C@H]2[C@H](CO)Nc3ccc(-c4ccccc4F)cc3[C@H]21 | -5.9% (inactive)
48 | CNC[C@@H]1Oc2cc(C#CCC3CCCC3)ccc2S(=O)(=O)N([C@H](C)CO)C[C@H]1C | -4.17% (inactive)
49 | O=C(C1CCCC1)N1CCCCN2[C@@H](CO)[C@H](c3ccc(-c4cccc(F)c4)cc3)[C@@H]2C1 | 25.5% (inactive)
50 | N#C[C@@H]1[C@H](c2ccc(C#Cc3cccc(F)c3)cc2)[C@@H](CO)N1C(=O)C1CCCC1 | -6.1% (inactive)
51 | Cc1cccc(-c2ccc([C@H]3[C@@H](CO)N4CCCCN(Cc5cncnc5)C[C@H]34)cc2)c1 | 17.8% (inactive)
52 | C[C@@H]1CN([C@@H](C)CO)S(=O)(=O)c2ccc(C#CCN(C)C)cc2O[C@H]1CN(C)C(=O)C1CC1 | 19.8% (inactive)
53 | C[C@H](CO)N1C[C@H](C)[C@H](CN(C)C(=O)Nc2ccc(C(F)(F)F)cc2)OCCCC[C@H](C)Oc2ccc(NC(=O)C3CCCCC3)cc2C1=O | -27% (inactive)
54 | COc1ccccc1-c1ccc2c(c1)O[C@H](CN(C)S(=O)(=O)c1ccc(C)cc1)[C@@H](C)CN([C@H](C)CO)S2(=O)=O | 26.4% (inactive)
55 | C[C@H](CO)N1C[C@H](C)[C@H](CN(C)C(=O)Nc2ccc3c(c2)OCO3)Oc2ncc(C#Cc3cccc(F)c3)cc2C1=O | 66.2% (active)
56 | Cc1cccc(-c2ccc([C@@H]3[C@@H](CO)N4CCCCN(S(=O)(=O)c5cccs5)C[C@H]34)cc2)c1 | 42.5% (active)
57 | C[C@H]1CN([C@@H](C)CO)C(=O)Cc2cc(NC(=O)Cc3cn(C)c4ccccc34)ccc2O[C@@H]1CN(C)Cc1ccccc1 | -12.8% (inactive)
58 | CC(C)NC(=O)N1[C@H](C#N)[C@H](c2ccc(C#CC3CCCCC3)cc2)[C@H]1CO | -28% (inactive)
59 | C[C@@H]1CCCCO[C@H](CN(C)C(=O)CCC(F)(F)F)[C@H](C)CN([C@H](C)CO)C(=O)c2cc(NS(C)(=O)=O)ccc2O1 | 5.17% (inactive)
60 | COc1cccc(S(=O)(=O)N2CCCCN3[C@H](CO)[C@H](c4ccc(-c5ccncc5)cc4)[C@H]3C2)c1 | 9.65% (inactive)

From PubChem BioAssay AID651742 (Broad Institute, 2012)
